The values below come from PubChem BioAssay (NCI).

Holding throughout (assay): NCI-60 one-dose screen, 48 h (100 = growth as untreated, 0 = no growth, -100 = all killed)
Holding throughout (conditions): 10 µM unless noted

The subject of experiment [1] is DU-145 prostate.
The test system of experiment [2] is K-562 leukemia.
Experiment [3] relates to MALME-3M melanoma.
The subject of experiment [4] is MDA-MB-231 breast.
The test system of experiment [5] is RXF 393 renal.
Experiment [6] has as its system SF-268 CNS.
Experiment [7] concerns SF-295 CNS.
In experiment [8] the test system is SF-539 CNS.
In experiment [9] the test system is UACC-257 melanoma.
Experiment [10] relates to M14 melanoma.
Experiment [11] concerns HCT-15 colon.
Experiment [12] concerns HT29 colon.
Experiment [13] relates to SNB-75 CNS.
Experiment [14] has as its system SNB-19 CNS.
For experiment [15], the system named is U251 CNS.
In experiment [16] the test system is PC-3 prostate.
Experiment [17] relates to UACC-62 melanoma.
The subject of experiment [18] is LOX IMVI melanoma.
In experiment [19] the test system is SK-MEL-28 melanoma.
The test system of experiment [20] is SK-MEL-5 melanoma.

The panel holds about 83,000 compounds, 20% with a hit somewhere; the sample as a whole holds those more often.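 A percent growth of 40 corresponds to 60% growth inhibition; 0 means no net growth; -100 means all cells died. Active threshold: below 10.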 Values without a mark were called inactive. Activity calls are given as the source filed them.

On to `CCOc1cc2ncc(C#N)c(Nc3ccc(F)c(Cl)c3)c2cc1NC(=O)CC1CCSS1` (stereo not drawn), for which the growth in experiment [1] is -81.5% (active); in [2] it was -26.4% (active); in experiment [3], -57.8% (active); in experiment [4] it was -66.4% (active); in experiment [5], -56.5% (active); in [6], -55.2% (active). The growth was -36.8% (active) in experiment [7]; -12.6% (active) in experiment [8]; -53.6% (active) in experiment [9]; -66.8% (active) in experiment [10]; -71.1% (active) in experiment [11]; -72.5% (active) in experiment [12]. In addition, the growth is -72% (active) in experiment [13]; -34.5% (active) in experiment [14]; -58.9% (active) in experiment [15]; -72.6% (active) in experiment [16]; -66% (active) in [17]; -81.2% (active) in [18]. In addition, the growth in experiment [19] was -79.1% (active).
As to `COCCNc1ccc2c3c(cccc13)C(=O)N(CCN(C)C)C2=O`, the growth in experiment [1] was 27.7%; in experiment [2] it was -7.82% (active); in [3], 22.2%; in [4], 46.6%; in [5] it was -23.7% (active); in experiment [6] it was 26.3%. The growth in [7] was 16.8%; in experiment [8] it was 22.9%; in experiment [9] it was 16.8%; in experiment [10], 29%; in experiment [11], 20%; in experiment [12] it was 10.4%. In addition, the growth in [13] is 47.7%; in [14], 22.4%; in experiment [15], 28.1%; in experiment [20], -33.5% (active); in experiment [17] it was 3.48% (active); in experiment [18], 2.86% (active). Moreover, the growth in experiment [19] is 37.5%.
With `O=C1OC(c2ccccc2)C(O)=C1c1ccccc1` (stereo not drawn), the growth in [1] is 112%; in experiment [2], 110%; in experiment [3], 116%; in experiment [4] it was 104%; in experiment [5], 111%; in experiment [6], 96.4%. Besides, the growth is 109% in [7]; 102% in experiment [8]; 95.2% in experiment [9]; 111% in experiment [10]; 108% in [11]; 111% in [12]. The growth in experiment [13] was 102%; in experiment [14], 105%; in [15], 100%; in experiment [16], 99.1%; in [17], 104%; in experiment [18] it was 113%. The growth in experiment [19] was 120%.
In the case of `O=C(COc1ccc(-c2nc3cc(Cl)c(Cl)cc3[nH]2)cc1)N=Nc1c(O)[nH]c2ccccc12`, the growth is -20.7% (active) in experiment [1]; 10.8% in [2]; -68.9% (active) in experiment [3]; -50.2% (active) in experiment [4]; -5.96% (active) in experiment [5]; -64.5% (active) in experiment [6]. Also, the growth in experiment [7] was 5.99% (active); in experiment [8] it was 41.4%; in experiment [9], 54.4%; in [10], -22.1% (active); in [11] it was 79.4%; in experiment [12], 4.49% (active). Moreover, the growth in [13] was -73.8% (active); in experiment [14], -35.9% (active); in [15] it was -86.3% (active); in experiment [16] it was -50.6% (active); in experiment [17] it was 1.75% (active); in [18], 6.14% (active). The growth in experiment [19] is -49.1% (active).
Consider `O=C(/C=C/C=C/c1ccc2c(c1)OCO2)N/N=C\c1ccc(O)cc1O`, for which the growth is 44% in [1]; 11.6% in experiment [2]; 40.3% in experiment [3]; 34.4% in [4]; 57.9% in experiment [5]; 24.4% in [6]. For the same molecule, the growth was 13.8% in [7]; 13.3% in [8]; 28.5% in experiment [9]; 30.3% in [10]; 17% in experiment [11]; 48.1% in experiment [12]. The growth in experiment [13] was 64%; in [14], 49.3%; in experiment [15] it was 31.3%; in experiment [16], 38%; in experiment [17] it was 14.3%; in [18] it was 9.69% (active). Further, in experiment [19], the growth is 42.1%.
Take `CC1=C[C@H]2c3c(c(O)c(O)c4oc5cc(O)ccc5c(=O)c34)[C@H](c3cc(O)c(O)c4oc5cc(O)ccc5c(=O)c34)[C@H]2C(C)(C)C1`: the growth is 34.4% in experiment [1]; 6.38% (active) in experiment [2]; 60.8% in [3]; 50.9% in experiment [4]; 54.5% in experiment [5]; 36% in experiment [6]. Moreover, the growth in experiment [7] is 21.5%; in experiment [8], 20.4%; in experiment [9] it was 62.7%; in experiment [10], 38.3%; in experiment [11] it was 33.4%; in experiment [12] it was 20.2%. For the same molecule, the growth in [13] was 21.3%; in experiment [14], 22.1%; in experiment [15], 14.8%; in [16], 29.7%; in [17] it was 5.54% (active); in experiment [18], 16.2%. Further, in [19], the growth is 46.9%.
On to `c1ccc(Cn2cc(-c3nc4ccccc4s3)c3cccnc32)cc1`, for which the growth in experiment [1] was 102%; in experiment [2], 129%; in experiment [3], 95%; in experiment [4] it was 84%; in experiment [5], 115%; in [6], 99%. Further, the growth in experiment [7] is 102%; in [8] it was 100%; in [9] it was 110%; in experiment [10], 106%; in [11], 109%; in [12] it was 100%. Also, the growth in experiment [13] is 91%; in experiment [14] it was 110%; in experiment [15], 100%; in experiment [16], 97%; in experiment [17], 97.6%; in experiment [18], 99.3%. In addition, in experiment [19], the growth is 113%.
